Test results reported in PubChem BioAssay AID618 (Sanford-Burnham Center for Chemical Genomics, 2007).
About 540 (0.62%) of roughly 87,000 compounds were called active. This is one part of a sample in which actives are shown more often than they occur. How the calls were made is not given here. Results with a measured potency or affinity are listed apart.

Assay: MT1-MMP gene expression reporter suppression – cell-based, luciferase reporter, luminescence (AID 618);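 further: actives suppress MT1-MMP promoter-driven transcription so potencies describe inhibitors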
Conditions: MT1-MMP promoter luciferase reporter cells

outcome, active:
COc1ccc(-c2nc3ccccc3s2)cc1O
COc1cc(C2C(C#N)=C(C)NC3=C2C(=O)c2ccccc23)cc(OC)c1OC (stereo not given)
COc1ccc2[nH]c3nc(SC(C)C)nnc3c2c1
Cc1ccc(S(=O)(=O)Nc2cccc3ncccc23)s1
Cc1nn2cc(-c3ccc(-c4ccccc4)cc3)nc2s1
N#Cc1c(/N=C/c2cccs2)sc2c1CCCCC2
Cc1ccc(C(=O)/C=C/Nc2cccc(O)c2)cc1
CN(C)c1ccc(N/C=C/C(=O)c2ccccc2)cc1
Cc1onc(-c2ccccc2)c1C(=O)Nc1cc(C(F)(F)F)ccc1N1CCOCC1
COc1ccc(-c2nc(-c3ccccc3)no2)c(OC)c1
O=C(NCC(c1cccs1)N1CCOCC1)c1ccc(Cl)s1 (stereo not given)
Cc1c(C(=O)OCc2ccccc2)[nH]c2c1C(=O)CC(c1ccco1)C2 (stereo not given)
Nc1ccc2oc(-c3ccccc3Cl)nc2c1

outcome, inactive:
CCC(C)(C)n1nnnc1CN1CCC(c2nc3ccc(C)cc3[nH]2)CC1
Cn1c(-c2ccc(F)cc2)cnc1SCC(=O)N1CCCCC1
COc1ccc(N2CCN(C(=O)CSc3nnc(-c4cccnc4)n3-c3ccc(F)cc3)CC2)cc1
Cc1cc(C)nc(SCCn2c(N(C)Cc3ccccc3)nc3c2c(=O)n(C)c(=O)n3C)n1
CCCc1cc(C(=O)Nc2cc(OC)c(Cl)cc2OC)no1
Cc1c(C(=O)Nc2ccncc2)oc2ccccc12
CCOC(=O)C1=NN(c2ccc(Cl)cc2)C(c2ccccc2)CC1=O (stereo not given)
COc1ccc(-c2cc3nc(C)cc(NCCO)n3n2)cc1
Cc1nnc2sc(-c3ccc(NC(=O)c4cccnc4)cc3)nn12
O=C(N/N=C/C=C/c1ccccc1)c1ccccc1Br
Cc1nc2cc(NC(=O)N3c4ccccc4CC3C)ccc2o1 (stereo not given)
O=C(O)CSC1CC(=O)N(c2ccc(Cl)c(Cl)c2)C1=O (stereo not given)
Cc1cc(C)n(CCO)c(=O)n1
COc1ccc(-c2noc(-c3ccccc3-c3ccccc3)n2)cc1
O=C(Nc1ccc(NC(=O)C2CCCCC2)nc1)c1ccco1
CCSc1nc(N)c(C#N)c(-c2ccco2)c1C#N
COc1ccc(CN2CC(C(=O)NCc3ccc4c(c3)OCO4)CC2=O)cc1 (stereo not given)
O=C(Nc1ccc(F)cc1)c1ccccc1
Cc1ccc(Cn2c(Sc3nnc(C)s3)nc3c2c(=O)[nH]c(=O)n3C)cc1
O=C(Nc1ccc(-c2nc3cc(Cl)ccc3o2)cc1)C1CCCO1 (stereo not given)
COCCN(CC(=O)NCc1ccccc1)C(=O)CCC(=O)Nc1nccs1
CCC(=O)Nc1ccc(NC(=O)c2ccccn2)cn1
CSCC[C@H](NC(=O)OC(C)(C)C)c1nnc(SCC(N)=O)o1
CN(C)/C=N/c1c(C#N)nnn1Cc1ccccc1
CCC1=Nc2cc(C(=O)NCCCOC(C)C)ccc2Sc2ccccc21
CN1CCC(C2(O)c3ccccc3CSc3sccc32)CC1 (stereo not given)
C=CCn1c(C)cc(C(=O)CSc2nc3ccccc3o2)c1C
CCN(CC)c1ccc(NC(=O)c2cnc3ccccn3c2=O)c(C)c1
O=C(CSc1nc2ccccc2[nH]1)Nc1cc(C(F)(F)F)ccc1N1CCOCC1
O=C(CSc1nnc(COc2ccc(F)cc2)o1)N1c2ccccc2CCc2ccccc21
O=c1c2ccccc2cnn1-c1ccc(Cl)cc1
Nc1nnnn1/N=C/c1cccc(OCc2ccccc2Cl)c1
COC(=O)CSc1nnc(-c2ccncc2)o1
CC1C2CC(CC1(C)C)N(C(=O)Nc1ccc3nccnc3c1)C2 (stereo not given)
CCCCOC(=O)C1C2C=C[C@]3(CN(CCCOC)C(=O)[C@H]13)O2 (stereo not given in full)
COc1cc(N2CCCC2)c(OC)cc1/C=c1/sc2nc3ccccc3n2c1=O
CCn1c(CCNC(=O)c2cccs2)nnc1SCC(=O)NC1CCCCC1
COC(=O)c1ccccc1NC(=O)CN1CCC(NC(=O)c2ccccc2C)CC1
O=C(CSc1nc2ccccc2c(=O)n1NC(=O)Cc1ccccc1)NCc1ccco1
COc1cccc(C2NC(=O)NC(C)=C2C(=O)OCCSC)c1OC (stereo not given)
CC(C)COc1ccc(-c2nnc(-c3ccco3)o2)cc1
CCc1ccc(OCCNC(=O)c2ccc(S(=O)(=O)N(C)C)cc2)cc1
COc1cccc(Cn2c(NCc3ccccn3)nc3c2c(=O)n(C)c(=O)n3C)c1
COc1cccc(-c2ccc(C#N)c(OC(=O)c3ccc(Cl)cc3)n2)c1
CCN(CCNC(=O)C1CCN(c2nnc(-n3cccc3)s2)CC1)c1ccccc1
Cc1csc(=O)n1CC(=O)OCc1cccc2ccccc12
Cc1ccc(NC2=NCCC2)cc1Cl
COc1ccc(S(=O)(=O)N2CCN(c3ncnc4c(-c5ccccc5)nsc34)CC2)cc1
Cc1nc2ncnn2c(C)c1CCC(=O)Oc1ccccc1
COc1nc(-c2ccc(C)cc2)ccc1-c1noc(-c2ccco2)n1
COc1ccc(NC(=O)c2cc(=O)c3ccccc3o2)cn1
COCCCNC(=O)CCc1nc2cccnc2n1Cc1ccccc1
Cc1cc(C)n(C(=O)c2nn(C)c(C)c2[N+](=O)[O-])n1
O=C(/C=C/NNC(=O)c1ccccc1)c1ccccc1
CCN1C(=C2C(=O)c3ccccc3C2=O)C=Cc2ccccc21
Cc1ncsc1C(=O)Nc1nc2c(s1)CC(C)CC2 (stereo not given)
CNC(=O)[C@@]1(C)C=C[C@@H](Cc2ccccc2)N1C(=O)OC
O=C(NC(NC1CCS(=O)(=O)C1)C(=O)c1ccccc1)c1ccc(Cl)cc1 (stereo not given)
O=C(Nc1cccnc1)c1noc2c1CCCCC2
CC(=O)N1CCn2c3c(c(=O)c4cc(C)ccc42)CCC31 (stereo not given)
COc1cccc(NC(=O)CSc2nnc(-c3ccoc3C)n2CC2CCCO2)c1 (stereo not given)
CN1CCN(Cc2cc(COCc3ccccc3)c3cccnc3c2O)CC1
CCOC(=O)c1[nH]c(C)c(CN(Cc2ccco2)C(=O)C(F)(F)F)c1C
O=C(O)Cc1ccc(C(=O)c2cccs2)s1
CCCOc1ccc(-c2nnc(-c3ccco3)o2)cc1
CN(C)S(=O)(=O)c1ccc2nc(NC(=O)c3cccs3)sc2c1
c1coc(-c2nnc(NC3=NCCC3)o2)c1
COc1cccc(-c2cc(C(=O)N3CCCCCC3)no2)c1
O=C(O)Cc1ccc(NC(=O)c2ccc(NC(=O)c3ccco3)cc2)cc1
N#C/C(=C/c1ccc(N2CCOCC2)o1)c1nc2ccccc2[nH]1
O=C(O)c1ccc(COc2ccc(CO)cc2Cl)cc1
O=C(CSc1nc2ccccc2s1)CSc1nc2ccccc2s1
CCc1ccc(-c2nc(-c3ccncc3)no2)cc1
CCCn1c(=O)c2c(c3ccccc31)OCC(=O)N2
CCn1c(SCC(=O)N2CCN(c3ccc(F)cc3)CC2)nc2ccccc2c1=O
COc1ccc(-c2cn3c(C)c(C(=O)N4CCc5ccccc5C4)sc3n2)cc1
O=C1CN(C(=O)c2ccccc2)c2ccccc2N1
O=C(CN1C(=O)C2C3C=CC(C3)C2C1=O)N1CCc2ccccc2C1 (stereo not given)
CC(=O)n1nc(-c2ccccc2)nc1NCc1ccc(F)cc1
Oc1c(C(c2ccco2)N2CCOCC2)sc2ncnn12 (stereo not given)
CCCCN(C)C(=O)c1oc2ccc(S(=O)(=O)N3CCCCCC3)cc2c1C
CCOC(=O)C1CCN(Cc2ccccc2C)CC1
CCCCn1c(CCNC(=O)CCC)nc2ccccc21
CCc1nnc(NC(=O)c2cc3c(s2)CCCCC3)s1
CSCCC1C(=O)OC2(C)CC(C)(C)NC(=S)N12 (stereo not given)
O=C(Nc1ccc(N2C(=O)C3C4C=CC(C4)C3C2=O)cc1)Nc1nncs1 (stereo not given)
COc1cccc(-c2nc3ccccc3s2)c1
CC(=O)c1cccc(NC(=O)c2cc3ccccn3n2)c1
COc1ccc(NC(=O)c2cc(OC)c(OC)c(OC)c2)cn1
CCC(=O)c1ccc(OCC(O)CN2CCN(C(c3ccccc3)c3ccccc3)CC2)cc1 (stereo not given)
COc1ccc(-c2cc3nc4c(c(=O)n3[nH]2)CCC4)cc1
CC1=CC(C)(C)N2C(=O)C3(C(C#N)=C(N)Oc4cc(C)oc(=O)c43)c3cc(C)cc1c32 (stereo not given)
COc1ccc(-n2nnnc2SCC(=O)NCCc2ccc(OC)c(OC)c2)cc1
Cc1ccc(NC(=O)C2CCN(C(=O)NC3CCCCC3)CC2)cc1
CC(=O)Nc1ccc(OCC(=O)c2ccc(C)cc2C)cc1
c1ccc2oc(-c3ccc4nc[nH]c4c3)nc2c1
CCOC(=O)c1c(NC(=O)CN(C)C)sc(C(=O)N(CC)CC)c1C
CC(C)c1ccc2oc(-c3ccc(NC(=O)c4ncn[nH]4)cc3)nc2c1
CCn1ncc(Br)c1C(=O)Nc1ccc(Cl)cn1
O=C(Nc1ccc(N2CCCCC2)cc1)c1cccnc1
Cc1cc(C(=O)CSc2nc3ccc(Cl)cc3[nH]2)c(C)n1CC1CCCO1 (stereo not given)
CCCCNC(=O)n1c(SC)nc2ccccc21
